TDP1 cell CPT = DT40-hTDP1 cell growth loss with CPT; chicken DT40 Tdp1-/-;hTDP1 cells + 20 nM CPT, ATP luminescence, 48 h; Potency, µM (series often up to 46.2 µM), for the others: at the highest dose activity change, negative = growth inhibition, usual class: inhibitors; 420,000 compounds, 12% hits; AID 686979; note: % is set by controls: 0 for no effect and ±100 for the full control effect; nearly all actives have a fitted effect of over 55% in size
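Cell growth measured by CellTiter-Glo luminescence after a minimum 48 h, 37 C compound exposure with 20 nM CPT in Tdp1-knockout DT40 cells stably expressing hTDP1, seeded 400/well; qHTS titration format.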
TDP1 cell noCPT = qHTS for Inhibitors of human tyrosyl-DNA phosphodiesterase 1 (TDP1): qHTS in cells in absence of CPT | DT40 Tdp1-/- hTDP1 cells, no CPT, ATP luminescence, 48 h | Potency, µM (titrated, usually from 46.2 µM), inactives show at the top dose activity change, negative = growth inhibition, hits mostly inhibitors | 420,000 compounds, 15% hits; note: % is set by controls: 0 for no effect and ±100 for the full control effect; nearly all actives have a fitted effect of over 55% in size
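Readout: luminescence from CellTiter-Glo after 30 min in the dark at RT. Cells: DT40 Tdp1-/- with stable hTDP1, 400/well. Exposure: compounds alone, ≥48 hr, 37 °C.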
TGFb inhibitor = blocks TGF-b signaling. Potency, µM (highest dose often 46.1 µM), inactives show at the top dose activity, negative = inhibition, most hits filed as inhibitors. 410,000 compounds, 1.2% hits. HepG2 CAGA-GFP TGF-b/SMAD3 reporter, GFP fluorescence, 18 h; TGF-beta stimulated, 500 pg/mL final. AID 588855; note: % is set by controls: 0 for no effect and ±100 for the full control effect; nearly all actives have a fitted effect of over 65% in size
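Cell-based qHTS in HEPG2 carrying a CAGA-GFP Smad reporter; compounds added before 500 pg/mL final TGF-beta, 18 h incubation at 37 degrees C, GFP fluorescence quantified per cell by imaging cytometry.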
HepG2 viability = counter-screen for TGF-b inhibitors: cytotoxicity in HepG2 cells; 410,000 compounds, 0.76% hits; Potency, µM (doses to about 46.1 µM), inactives show at the highest dose activity change, negative = cytotoxicity, actives largely listed as cytotoxic; HepG2 CAGA-GFP viability, ATP luminescence, 18 h
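HepG2 CAGA-GFP cells (1000/well, DMEM with 1% FBS) received compound, then TGF-beta at 500 pg/mL final, and were incubated 18 hours at 37 degrees C. Viability was read by CellTiter-Glo luminescence. Media-only wells were set as complete cell-killing and DMSO as no toxicity.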
HT1080 IDH1KD tx = kills HT-1080 cells with IDH1 knockdown; HT-1080 IDH1 knockdown viability, ATP luminescence, 48 h; Potency, µM (series often up to 46.1 µM), for inactives: at the top dose activity, negative = toxicity, hits mostly cytotoxic; 360,000 compounds, 2% hits; AID 686971;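 note: 0% = DMSO wells and -100% = cell-free medium wells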
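CellTiter-Glo luminescence after 48 h compound exposure at 37 degrees C of IDH1-knockdown HT-1080 cells in 5% FBS RPMI. %Activity scaled between DMSO wells and cell-free media wells, with curves fitted and assigned curve classes.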
HT1080-NT tox = kills 2HG-producing HT-1080-NT fibrosarcoma cells | HT-1080-NT fibrosarcoma viability, CellTiter-Glo ATP luminescence, 48 h | Potency, µM (titrated, usually from 46.1 µM), inactives show at the highest dose activity, negative = less viability, most hits filed as cytotoxic | 360,000 compounds, 1.6% hits | AID 686970;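 note: NT is the 2HG producing partner of a matched IDH1 knockdown line; 0% = DMSO-treated cells and -100% = media-only wells without cells; nearly all actives have a fitted effect of over 55% in size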
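Compounds were tested in concentration-response format on HT-1080-NT cells for 48 hours at 37 degrees C. Cell viability came from CellTiter-Glo luminescence; curves were classified by r2, response magnitude and activity.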
Active calls of the source: *; ? = inconclusive; . = no result given; [ ] = remark or other dose. In the library only some 17% were active in any assay of this set; here they are far more common. Calls come from the whole dose curve; as a rule, active = well fitted curve in the direction sought with a large enough effect; inconclusive = small, poorly fitted or top-dose-only effect, or another doubt; inactive = no such curve, though single readings can be large; an effect the other way counts as inactive or inconclusive. Potency is the fitted concentration of half-maximal effect.

SMILES | TDP1 cell CPT | TDP1 cell noCPT | TGFb inhibitor | HepG2 viability | HT1080 IDH1KD tx | HT1080-NT tox
CCCCCn1c(CNC(=O)c2ccc(F)cc2)nc2ccccc21 | 16µM* | 21µM* | ? | -40% | . | .
COc1ccc(OCCNc2c([N+](=O)[O-])c(=O)oc3ccccc23)cc1 | -3% | ? | -9% | 1% | -1% | 0%
Cc1ccccc1CNC(=O)Cc1ccc(NC(=O)N2CCCCc3ccccc32)cc1 | ? | 18µM* | -1% | -7% | . | .
CCOC(=O)CCc1c(C)nc(SCc2ccc(C(=O)O)cc2)c(C#N)c1C | -6% | -3% | 0% | 7% | -6% | -9%
CCOc1ccc(CCNC(=O)c2cc(Nc3ccc(C)cc3C)nc3ccccc23)cc1OCC | 8.2µM* | 8.2µM* | 0% | 0% | . | .
Fc1cccc(Cl)c1Cn1nnc2c(NCc3ccncc3)ncnc21 | 23µM* | ? | -6% | -23% | ? | ?
COC(=O)/C(=C\c1c(OC)cc(OC)cc1OC)C(=O)c1ccc2c(c1)OCO2 | -12% | -16% | -11% | -5% | 6% | 3%
C=C[C@@]1(C)C[C@H](OC(=O)CSC(C)(C)CNC(=O)[C@@H](N)C(C)C)[C@@]2(C)C(C)CC[C@@]3(CCC(=O)[C@@H]32)[C@H](C)[C@H]1O (some centres not stated) | 0.11µM* | 0.079µM* | ? | -34% | . | .
CC(=O)Nc1nnc(SCc2cc(=O)c3cccc(Cl)c3[nH]2)s1 | ? | -26% | -11% | -22% | . | .
Cc1csc(SCC(=O)Nc2cccc3nsnc23)n1 | 7.3µM* | ? | 20% | -28% | -6% | -6%
C/C(O)=C(/C#N)c1nc2ccccc2[nH]1 | ? | ? | 13% | -3% | -1% | 0%
CCSc1ccc2cc(OC)ccc2[n+]1CC | 5.8µM* | 7.3µM* | 5% | -7% | 6% | 14%
C(=N/Nc1nc(-c2ccccc2)cc(-c2ccccc2)n1)/c1cccnc1 | ? | 16µM* | -1% | -25% | -10% | -16%
COc1ccccc1N1CCN(C(=O)c2ccc(S(=O)(=O)N3CCCCCC3)cc2)CC1 | ? | ? | ? | -26% | -11% | -10%
CC1CCN(c2nnc(N3CCC(C)CC3)c3ccccc23)CC1 | ? | ? | 5% | -2% | 4% | 20%
Cc1cccc(NC(=O)C2CCCN(S(=O)(=O)c3ccc4c(c3)oc(=O)n4C)C2)c1C (configuration not stated) | -5% | -27% | -6% | 1% | . | .
O=C(/C(=C/O)N=Nc1ccccc1Cl)c1ccccc1 | ? | ? | ? | -32% | 15µM* | 13µM*
O=C(O)c1cn[nH]c1-c1cccc([N+](=O)[O-])c1 | 0% | 10% | 5% | 22% | 15% | 13%
COc1cc(/C=C/C(=O)c2ccc(C)c([N+](=O)[O-])c2)cc(OC)c1O | 16µM* | 15µM* | 13µM* | -44% | ? | ?
O=C1Nc2ccc3c(c2C1=Cc1cc2c(cc1Br)OCO2)OCO3 | 3.3µM* | 4.6µM* | ? | -19% | 2% | ?
Cc1cccc(C)c1NC(=O)CN(C)S(=O)(=O)c1ccc2[nH]c3c(c2c1)CCCC3 | ? | 21µM* | ? | -28% | . | .
O=C(C1CC(=O)N(c2ccc(F)cc2)C1)N1CCC(c2nc3ccccc3[nH]2)CC1 (configuration not stated) | -13% | -27% | 0% | -12% | 2% | -4%
CCOC(=O)[C@H]1[C@H]2COc3ccc(Br)cc3[C@@H]2N2C(=O)c3ccc(Cl)cc3NC(=O)[C@@]12C | 18µM* | 18µM* | ? | 1% | 7% | 5%
COc1cc(OC)c(NC(=O)c2ccoc2C)cc1Cl | 15µM* | ? | -2% | -10% | ? | 1%
CN(Cc1ccco1)c1ncnc2ccc(-c3cccc(C#N)c3)cc12 | 23µM* | 23µM* | . | . | . | .
SMILES | TDP1 cell CPT | TDP1 cell noCPT | TGFb inhibitor | HepG2 viability | HT1080 IDH1KD tx | HT1080-NT tox
CN(c1cccc(F)c1)c1cc2c(c3c1ccn3C)C1CCC2O1 (configuration not stated) | 16µM* | 16µM* | ? | -18% | -22% | -19%
COc1cccc(-c2cn3c(n2)sc2cc(C(=O)NC4CCCCC4)ccc23)c1 | ? | ? | -15% | -24% | . | .
CCCCOc1cccc(C(=O)Nc2cccc3ccc(C)nc23)c1 | ? | 23µM* | -12% | 2% | . | .
Cc1cc2nn(-c3ccc(F)cc3)nc2cc1NC(=O)c1cccc([N+](=O)[O-])c1C | . | . | 0% | -1% | . | .
Cc1ccc(NS(=O)(=O)c2ccc(C(=O)NCc3cccnc3)cc2)cc1 | ? | 15µM* | -8% | -22% | -8% | 0%
COc1cccc(Cn2c(=O)c(-c3ccc(Cl)cc3)nc3cnc(N(C)C)nc32)c1 | 7% | 18% | . | . | . | .
O=C(CN(Cc1ccco1)C(=O)c1ccc(Cl)cc1)Nc1c(Cl)cc(Cl)cc1Cl | 5% | -29% | 6% | 0% | 2% | 0%
NC(=O)c1sc2cc(C(F)(F)F)cnc2c1-c1ccccc1 | 7% | -18% | 0% | -3% | -3% | 0%
COc1cc(NC(=O)CN(C)S(=O)(=O)c2ccc(C)cc2)cc(OC)c1 | -16% | -24% | -14% | -9% | -6% | -9%
COc1ccc(NC(=O)C(=O)NCC(c2ccc3c(c2)OCO3)N2CCN(C)CC2)cc1 (configuration not stated) | ? | ? | 0% | -2% | . | .
CCc1cccc(N(C(=O)c2csnn2)C(C(=O)NC2CCCCC2)c2ccncc2)c1 (configuration not stated) | -6% | -12% | -1% | 1% | 0% | 3%
CCOC(=O)c1ccc2c(c1)nc(-c1ccc(F)cc1)c1nccn12 | -1% | -5% | 4% | -7% | 24% | 14%
Cc1cc(=O)oc2c3c(cc(OCC(=O)NCc4cccnc4)c12)OC(C)(C)CC3 | ? | ? | 0% | -26% | -10% | -3%
